Laboratory results as given in the supplement of paper PMC5407854, “Inhibitor of ppGalNAc-T3-mediated O-glycosylation blocks cancer cell invasiveness and lowers FGF23 levels” (eLife, 2017).
Whole data set: some 1,700 compounds, median “T2 sensor activation Q score (MG/GFP ratio z-score vs DMSO controls)” near 0.3, cut for the highest 2% near 1.9. The entries come from a sample that favours the highest values as a whole.

Each compound was assayed on ppGalNAc-T2 sensor (assay: T2 sensor activation Q score (MG/GFP ratio z-score vs DMSO controls) (SD units); higher = more sensor activation (inhibition of ppGalNAc-T2 glycosylation)). Conditions: HEK293 sensor cells; 10 µM; 6 h.
Procedure: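 Cells were treated with compound at 10 uM for 6 h, then MG/GFP ratio was read by flow cytometry (10,000 cells per well, duplicate wells). Q = (R - R_neg)/SD_neg relative to DMSO vehicle controls; the signal rises when the glycosyltransferase is inhibited.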

| Structure (SMILES) | T2 sensor activation Q score |
| --- | --- |
| COc1ccc2c(c1O)[C@]13CCN(C)[C@H](C2)[C@@H]1CCC(=O)C3 | -0.1 |
| CC1CC(C)OP(=O)(OCCC#N)O1 (stereo not given) | 0.35 |
| Cn1cnc([N+](=O)[O-])c1N=C(N)N | 2.2 |
| CN1CCN(c2nc(N)c(Br)c(Cl)n2)CC1 | 0.8 |
| CN1CCN(c2ccc([N+](=O)[O-])c3no[n+]([O-])c23)CC1 | 0.1 |
| O=C1N[C@H]2[C@H](O)[C@H](O)[C@@H](O)[C@H](O)[C@@H]2c2cc3c(c(O)c21)OCO3 | 2.6 |
| COc1ccc(CCNC2(C#N)CCCCC2)cc1OC | -0.65 |
| NN=C1C(Cl)=C(Cl)C(Cl)=C1Cl | -0.35 |
| CC12CCC3C(CC=C4CC(O)CCC43C)C1C/C(=C\N1CCCC1)C2=O (stereo not given) | 0.15 |
| CN1CCC(c2c[nH]c3ccccc23)C1 (stereo not given) | 0.5 |
| COc1cc2c(cc1O)C[C@H]1c3c(cc(O)c(OC)c3-2)CCN1C | 0.75 |
| Cc1c(CCN)ccc2c1[nH]c1ccccc12 | 0.7 |
| CCCC(=O)N(C)C1=Nc2ccc(Cl)cc2C(c2ccccc2)=[N+]([O-])C1 | 0 |
| CCC(N)Cc1c[nH]c2ccccc12 (stereo not given) | 1.2 |
| O=C1/C(=C\c2ccccc2)C2OCC=C3CN4CCC56c7ccccc7N1C5C2C3CC46 (stereo not given) | 0.15 |
| Cc1ccccc1-n1c(C=Cc2ccccn2)nc2ccccc2c1=O | -1 |
| CC(C)CC(NC=O)C(=O)O.COc1cc2c(cc1OC)C13CCN4CC5=CCOC6CC(=O)N2C1C6C5CC43 (stereo not given) | 1.3 |
| COc1ccc2c(c1)C13CCN(C)C(C2)C1CCC1(C3)OCCO1 (stereo not given) | 2 |

| Structure (SMILES) | T2 sensor activation Q score |
| --- | --- |
| c1cc(C2N3CCCN2CC3)ccn1 (stereo not given) | -0.3 |
| C=Cc1cc(OC)c2c(c1)c(=O)oc1c2cc(OC)c2c(O)ccc(C3OC(C)C(O)C(C)(O)C3O)c21 (stereo not given) | -0.15 |
| OCC1CN1C1CCCCC1 (stereo not given) | 2.1 |
| Cn1cnc([N+](=O)[O-])c1Sc1n[nH]c(N)n1 | 1.8 |
| CC12CCC3C(CCC4Cc5[nH]c6ccccc6c5CC43C)C1CCC2O (stereo not given) | 0.65 |
| CCC(C)c1cnc(CC(C)C)c(=O)n1O (stereo not given) | -0.75 |
| C=CCN1CCC23c4c5ccc(O)c4OC2C(=O)CCC3(O)C1C5 (stereo not given) | 2.2 |
| Cc1c(C(=O)c2ccccc2)c2ccccc2n1C | 1.75 |
| CC(Cc1ccccc1)NC(N)=O (stereo not given) | 1.8 |
| NCCCNCCSP(=O)(O)O | -0.45 |
| Cc1ncc([N+](=O)[O-])n1CCOC(N)=O | -0.85 |
| COC[C@H]1OC(=O)c2coc3c2[C@@]1(C)C1=C(C3=O)[C@@H]2CCC(=O)[C@@]2(C)C[C@H]1OC(C)=O | 2.1 |
| O=C1CCC2(O)[C@@H]3Cc4ccc(O)c5c4[C@]2(CCN3Cc2ccoc2)C1O5 (stereo not given in full) | 0.3 |
| O=P(Oc1ccccc1)(Oc1ccccc1)c1ccccc1 | -3.1 |
| O=C1N(c2nncs2)CCN1[N+](=O)[O-] | 1.2 |
| O=C1C[C@@H]2OCC=C3C[N+]4([O-])CC[C@]56c7ccccc7N1[C@H]5[C@H]2[C@H]3C[C@@H]64 (stereo not given in full) | 1.95 |
| CC12CCC3c4ccc(OC(=O)N(CCCl)CCCl)cc4CCC3C1CCC2O (stereo not given) | -0.35 |
